What was measured:
Assay in all cases: PBM binding z-score (relative to random genomic background probes); higher = stronger binding; sequences stand for … in GC…GCGATTGACAGCGTAGAATGAAGG
[1] = system: RARb homodimer (NR concentration 270 nM)
Summary of the method: (§1)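 Antibodies against each partner of ligand-free nuclear receptor dimers (one per run) detected binding on custom Agilent 4×180K protein-binding microarrays after 1 h incubation. The double-stranded probes had 34-nt variable regions carrying direct-repeat seeds, single-nucleotide variants, half-site ablations and random human genomic background sequences. Binding z-scores, from regression-normalized fluorescence, use the random background probes as reference.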

[2] = system: RARg:RXRa (NR concentration 270 nM, RXRa partner concentration 90 nM)
Summary of the method: as §1

[3] = system: RARg homodimer (NR concentration 270 nM)
Summary of the method: as §1

[4] = system: RXRa DBDmut IVT, anti-RXR (DBD mutation: RXRa K156A/R161A, NR concentration 90 nM)
Summary of the method: as §1

[5] = system: RXRa homodimer (NR concentration 180 nM)
Summary of the method: as §1

[6] = system: THRa:RXRa (NR concentration 90 nM, RXRa partner concentration 90 nM)
Summary of the method: as §1

[7] = system: THRa homodimer (NR concentration 90 nM)
Summary of the method: as §1

[8] = system: VDR:RXRa (NR concentration 270 nM, RXRa partner concentration 90 nM)
Summary of the method: as §1

[9] = system: VDR homodimer (NR concentration 270 nM)
Summary of the method: as §1

CCTACTGGGCCATTCAGAGGTCATGGATCATATG
PBM binding z-score [1]: 4.22 | PBM binding z-score [2]: 4.63 | PBM binding z-score [3]: 3.45 | PBM binding z-score [4]: 0.21 | PBM binding z-score [5]: 4.21 | PBM binding z-score [6]: 3.64 | PBM binding z-score [7]: 1.55 | PBM binding z-score [8]: 3.92 | PBM binding z-score [9]: 2.09

CGTAGCAGGCCAATCTGGGTCACTCAAGGCTTGA
PBM binding z-score [1]: 1.95 | PBM binding z-score [2]: 0.96 | PBM binding z-score [3]: 1.26 | PBM binding z-score [4]: 0.317 | PBM binding z-score [5]: 0.616 | PBM binding z-score [6]: 3.65 | PBM binding z-score [7]: 0.645 | PBM binding z-score [8]: 0.309 | PBM binding z-score [9]: -0.295

ATATGTGGGTTAAGGGTCATTCAGGTTGGTTCGC
PBM binding z-score [1]: 3.84 | PBM binding z-score [2]: 4.83 | PBM binding z-score [3]: 3.59 | PBM binding z-score [4]: 2.43 | PBM binding z-score [5]: 6.27 | PBM binding z-score [6]: 3.62 | PBM binding z-score [7]: 2.41 | PBM binding z-score [8]: 5.79 | PBM binding z-score [9]: 4.82

ATCTATAGGTAAAGATAGTTCAGTGAATGCAAAT
PBM binding z-score [1]: 1.07 | PBM binding z-score [2]: 0.887 | PBM binding z-score [3]: 0.972 | PBM binding z-score [4]: 0.0561 | PBM binding z-score [5]: 0.775 | PBM binding z-score [6]: 0.89 | PBM binding z-score [7]: 0.0462 | PBM binding z-score [8]: 1 | PBM binding z-score [9]: 0.507

CCTTATGGGTCACGAGGTTATAGCACGACGAGCG
PBM binding z-score [1]: 3.34 | PBM binding z-score [2]: 5.59 | PBM binding z-score [3]: 4.86 | PBM binding z-score [4]: 1.46 | PBM binding z-score [5]: 6.1 | PBM binding z-score [6]: 3.3 | PBM binding z-score [7]: 0.63 | PBM binding z-score [8]: 4.4 | PBM binding z-score [9]: 1.1

GCTGCTAGGTCAACTGATGGTCGGCTAAAGCTCG
PBM binding z-score [1]: 3.67 | PBM binding z-score [2]: 4.74 | PBM binding z-score [3]: 5.56 | PBM binding z-score [4]: 1.82 | PBM binding z-score [5]: 2.91 | PBM binding z-score [6]: 3.09 | PBM binding z-score [7]: 0.97 | PBM binding z-score [8]: 1.4 | PBM binding z-score [9]: 0.148

TAGCCTAGGTCATGGGCCAGTATTCCACGCGAAC
PBM binding z-score [1]: 2.79 | PBM binding z-score [2]: 4.27 | PBM binding z-score [3]: 4.6 | PBM binding z-score [4]: 0.71 | PBM binding z-score [5]: 3.8 | PBM binding z-score [6]: 2.99 | PBM binding z-score [7]: 1.33 | PBM binding z-score [8]: 2.09 | PBM binding z-score [9]: 0.208

CAGGCTAGGTCAGGGCCAGTATAGGAGGAACGTT
PBM binding z-score [1]: 2.77 | PBM binding z-score [2]: 3.07 | PBM binding z-score [3]: 4.16 | PBM binding z-score [4]: -0.54 | PBM binding z-score [5]: 1.45 | PBM binding z-score [6]: 1.95 | PBM binding z-score [7]: 0.49 | PBM binding z-score [8]: 0.258 | PBM binding z-score [9]: 0.035

TCTCGGAGGACACGAAGGCCAGAGCTTTCCAGAG
PBM binding z-score [1]: 1 | PBM binding z-score [2]: 0.605 | PBM binding z-score [3]: 1.84 | PBM binding z-score [4]: 0.482 | PBM binding z-score [5]: 0.00493 | PBM binding z-score [6]: 1.43 | PBM binding z-score [7]: 0.215 | PBM binding z-score [8]: -0.411 | PBM binding z-score [9]: -0.212

CCGACTGGGGCATAGGTTACCATACTCAGTACGA
PBM binding z-score [1]: 0.786 | PBM binding z-score [2]: 0.922 | PBM binding z-score [3]: 0.833 | PBM binding z-score [4]: -0.223 | PBM binding z-score [5]: 1.03 | PBM binding z-score [6]: 0.28 | PBM binding z-score [7]: -0.456 | PBM binding z-score [8]: -0.0526 | PBM binding z-score [9]: -0.332

ACTAGTTGGTCAGTTGAGGTCACACACAATTCGG
PBM binding z-score [1]: 4.23 | PBM binding z-score [2]: 3.87 | PBM binding z-score [3]: 4.02 | PBM binding z-score [4]: 1.51 | PBM binding z-score [5]: 4.05 | PBM binding z-score [6]: 5.15 | PBM binding z-score [7]: 5.39 | PBM binding z-score [8]: 4.65 | PBM binding z-score [9]: 4.05

AGAACGAGGGCACGCTGAGTTGATATCAGAGTAG
PBM binding z-score [1]: 1.18 | PBM binding z-score [2]: 2.05 | PBM binding z-score [3]: 2.32 | PBM binding z-score [4]: 2.08 | PBM binding z-score [5]: 1.32 | PBM binding z-score [6]: 1.89 | PBM binding z-score [7]: -0.269 | PBM binding z-score [8]: 2.02 | PBM binding z-score [9]: 1.71

TAGCCTAAGTCATTCAGGGGCCAGTATAGAAAGC
PBM binding z-score [1]: 0.772 | PBM binding z-score [2]: 1.72 | PBM binding z-score [3]: 0.386 | PBM binding z-score [4]: -0.0569 | PBM binding z-score [5]: 0.191 | PBM binding z-score [6]: 0.835 | PBM binding z-score [7]: -0.418 | PBM binding z-score [8]: -0.0562 | PBM binding z-score [9]: -0.452

Source: the supplement of paper PMC6555819
